From PubChem BioAssay (NCATS) come the findings set out here.

The source made the active and inactive calls. The call rests on the fitted dose curve; in most records, active means well fitted activation curve with a large enough effect; inconclusive means small, poorly fitted or top-dose-only effect; inactive means flat fitted curve, though single readings scatter.

A short description of this experiment: Cellular Toxicity (caspase-3) SK-N-SH (AID 661). Particulars: SK-N-SH caspase-3 activation, qHTS, DMSO as zero, staurosporine as full; series mostly up to 91.7 µM. The text has this: NIH Chemical Genomics Center [NCGC]
NIH Molecular Libraries Screening Centers Network [MLSCN]
National Institutes of Environmental Health Sciences [NIEHS]
National Toxicology Program [NTP]
We have developed a 1536-well cell-based assay for quantitative high throughput screening (qHTS) against a number of cell lines to determine in vitro caspase 3/7 activity of small molecules. This particular assay uses the SK-N-SH cell line which is derived from human neuroblastoma.
NCGC Assay Protocol Summary:
The Caspase-Glo 3/7 assay (Promega) is a homogeneous method to measure caspase-3 and caspase-7 activities in cultured cells. The quantitation of caspase 3/7 activity is based on the cleavage of a peptide-aminoluciferin substrate. After caspase cleaves the substrate the free aminoluciferin is liberated and serves as the substrate of luciferase, which generates the light. The luminescent signal is proportional to amount of caspase 3/7 activity present.
Using the Caspase-Glo 3/7 assay, the amount of caspase 3/7 activity was measured in the SK-N-SH cell line with complete culture medium following compound treatment for 16 hours. The assay was performed in opaque white 1536-well plates. In the screen, tamoxifen and staurosporine were used as positive controls. Library compounds were measured for their ability to cause the activation of caspase 3/7 in the cell line, as reflected by an increase in luminescence signal, in a concentration-dependent manner. Data were normalized to the controls for basal activity (DMSO only) and 100% stimulation (10 uM staurosporine). AC50 values were determined from concentration-response data modeled with the standard Hill equation.
qHTS protocol for caspase 3/7 assay in SK-N-SH cells
[Step] [Parameter] [Value] [Description]
1. Reagent; 5 uL; 1500 SK-N-SH cells/well
2. Time; 5 hr; 37 °C incubation
4. Controls; 23 nL; Tamoxifen 0.23 uM to 100 uM & staurosporine 1.4 pM to 100 uM
5. Time; 16 hr; 37 °C incubation
6. Reagent; 5 uL; Caspase-Glo 3/7 reagent
7. Time; 1 hr; Room Temperature
8. Detection; Luminescence; Viewlux plate reader
Keywords: caspase 3/7, apoptosis, SK-N-SH cell line, luminescence, NTPHTS, NTPHTS_NCGC, NIEHS, EPA, DSSTox, MLSMR, MLSCN, NIH Roadmap, qHTS, NCGC
(In qHTS, concentration-response curves come from the screen itself.)
For the compound `CC1CC(OC(=O)c2ccccc2O)CC(C)(C)C1` (configuration not stated), the result was inactive.
On to `C=CCNC(N)=S`, for which the call was inactive.
In the case of `O=C1C(c2[nH]c3ccccc3c2O)=Nc2ccccc21` it was “inactive”; in that of `O=C1c2cccc(O)c2C(=O)c2c(O)cccc21`, “inactive”; in that of `CCCC(O)C(CC)CO` (configuration not stated), “inactive”.
In the case of `FC(F)(F)C(Cl)Br` (configuration not stated) it was “inactive”; in that of `CC(=O)Nc1ccccc1`, “inactive”; in that of `O=C(O)CCCCC1CCSS1` (configuration not stated), “inactive”.
In the case of `COc1ccc(O)cc1` it was “inactive”; in that of `CCN(CC)C(=O)c1cccc(C)c1`, “inactive”.
Regarding `Cc1c(N(C)C)c(=O)n(-c2ccccc2)n1C`, the call was inactive.
`CC(=O)NS(=O)(=O)c1ccc(N)cc1`: the outcome was inactive.
Consider `CCCCCC(N)=O`, for which the compound was called inactive.
To `CC(=O)OCC(COC(C)=O)OC(C)=O` belongs “inactive”; to `CC(=O)Nc1ccc(C(=O)O)cc1`, “inactive”; to `CCCCCCCC(=O)OCC(COC(=O)CCCCCCC)OC(=O)CCCCCCC`, “inactive”.
Consider `CCCCOC(=O)c1ccc(N)cc1`, for which the compound was classed as inactive.
To `Cc1cc(C)nc(NS(=O)(=O)c2ccc(N)cc2)n1` belongs “inactive”.
In the case of `O=C(c1ccccc1)C(O)c1ccccc1` (configuration not stated) it was “inactive”; in that of `CC(=O)Nc1cccc(O)c1`, “inactive”; in that of `Nc1ccc(S(=O)(=O)c2ccc(N)cc2)cc1`, “inactive”.
For `Cc1cc(=O)[nH]c(=S)[nH]1`, the compound was classed as inactive.
